What was measured:
Assay in all cases: log2 ratio of Biotin-Ahx-Ub-VS probe labelling (fragment/DMSO); higher = less target engagement (more negative = stronger competition), active = hit call of the paper (q ≤ 0.05, log2 ratio ≤ -1)
Details in all cases: compound concentration: 200 uM; treatment time: 3 h
OTUD6B = biological target: T1, OTUD6B (UniProt Q8N6M0)
T1 sequence (whole entry): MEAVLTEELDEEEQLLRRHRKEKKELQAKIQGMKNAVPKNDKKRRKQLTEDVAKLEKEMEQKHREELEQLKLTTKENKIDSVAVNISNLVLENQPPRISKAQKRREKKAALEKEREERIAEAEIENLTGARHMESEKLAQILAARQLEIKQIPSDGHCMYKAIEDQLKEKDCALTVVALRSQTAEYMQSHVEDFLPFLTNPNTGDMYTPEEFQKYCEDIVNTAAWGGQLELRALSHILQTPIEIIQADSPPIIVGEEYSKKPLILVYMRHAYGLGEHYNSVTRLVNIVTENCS
Summary of the method: (§1)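 Labelling with Biotin-Ahx-Ub-VS (0.5 µM final, 1 h) followed a 3 h triplicate treatment of HEK293T lysate (495 µg per sample, Tris/CHAPS/IGEPAL buffer with protease inhibitors) with fragment at 200 µM or vehicle. Labelled DUBs were NeutrAvidin-enriched, digested with LysC and trypsin, and run by diaPASEF LC-MS/MS. The values, average log2 fragment/vehicle ratios by unpaired t-test, come from global-median-normalised Spectronaut label-free quantities. Proteins with ≥2 unique peptides were used.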

OTUD7B = biological target: T2, OTUD7B (UniProt Q6GQQ9)
T2 sequence (whole entry): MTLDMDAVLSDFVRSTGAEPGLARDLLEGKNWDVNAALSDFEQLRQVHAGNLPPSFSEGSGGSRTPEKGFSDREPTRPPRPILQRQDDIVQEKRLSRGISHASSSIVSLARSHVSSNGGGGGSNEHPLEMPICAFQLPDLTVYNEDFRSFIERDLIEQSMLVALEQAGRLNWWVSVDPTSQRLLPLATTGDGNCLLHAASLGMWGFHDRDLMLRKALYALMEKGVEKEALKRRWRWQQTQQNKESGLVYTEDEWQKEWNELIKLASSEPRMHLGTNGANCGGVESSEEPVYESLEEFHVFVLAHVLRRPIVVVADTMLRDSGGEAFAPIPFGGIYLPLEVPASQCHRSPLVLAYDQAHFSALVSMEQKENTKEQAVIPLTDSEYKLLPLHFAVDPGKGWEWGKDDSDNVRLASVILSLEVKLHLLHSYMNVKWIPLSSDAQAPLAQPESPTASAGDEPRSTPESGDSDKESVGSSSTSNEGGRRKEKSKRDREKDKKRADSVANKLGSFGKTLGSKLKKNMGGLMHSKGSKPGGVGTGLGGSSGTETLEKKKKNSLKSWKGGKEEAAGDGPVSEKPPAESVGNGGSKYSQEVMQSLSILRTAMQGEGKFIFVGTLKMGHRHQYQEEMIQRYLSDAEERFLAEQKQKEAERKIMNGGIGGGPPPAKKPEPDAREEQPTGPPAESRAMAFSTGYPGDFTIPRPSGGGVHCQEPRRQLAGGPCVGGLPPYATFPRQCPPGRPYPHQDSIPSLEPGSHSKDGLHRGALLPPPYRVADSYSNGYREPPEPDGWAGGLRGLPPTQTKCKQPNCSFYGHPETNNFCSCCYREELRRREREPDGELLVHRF
Summary of the method: as §1

PRPF8 = PRPF8 (UniProt Q6P2Q9)
Summary of the method: as §1

PSMD7 = biological target: T3, PSMD7 (UniProt P51665)
T3 sequence (whole entry): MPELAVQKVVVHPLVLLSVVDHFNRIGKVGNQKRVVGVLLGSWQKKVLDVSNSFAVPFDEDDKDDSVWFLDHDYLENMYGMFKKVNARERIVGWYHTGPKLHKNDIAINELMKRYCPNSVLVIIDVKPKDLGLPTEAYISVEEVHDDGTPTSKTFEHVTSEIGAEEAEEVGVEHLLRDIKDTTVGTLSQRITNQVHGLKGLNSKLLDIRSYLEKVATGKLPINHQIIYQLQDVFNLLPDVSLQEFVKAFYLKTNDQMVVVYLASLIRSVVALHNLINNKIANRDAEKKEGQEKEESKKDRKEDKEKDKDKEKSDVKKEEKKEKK
Summary of the method: as §1

UCHL1 = UCHL1 (UniProt P09936)
Summary of the method: as §1

UCHL3 = biological target: T4, UCHL3 (UniProt P15374)
T4 sequence (whole entry): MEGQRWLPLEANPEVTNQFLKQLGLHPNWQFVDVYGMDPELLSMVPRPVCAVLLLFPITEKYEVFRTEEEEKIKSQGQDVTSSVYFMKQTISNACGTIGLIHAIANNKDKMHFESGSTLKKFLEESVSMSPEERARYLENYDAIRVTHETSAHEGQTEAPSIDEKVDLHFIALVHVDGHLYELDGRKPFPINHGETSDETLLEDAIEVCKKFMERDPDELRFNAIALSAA
Summary of the method: as §1

UCHL5 = biological target: T5, UCHL5 (UniProt Q9Y5K5)
T5 sequence (whole entry): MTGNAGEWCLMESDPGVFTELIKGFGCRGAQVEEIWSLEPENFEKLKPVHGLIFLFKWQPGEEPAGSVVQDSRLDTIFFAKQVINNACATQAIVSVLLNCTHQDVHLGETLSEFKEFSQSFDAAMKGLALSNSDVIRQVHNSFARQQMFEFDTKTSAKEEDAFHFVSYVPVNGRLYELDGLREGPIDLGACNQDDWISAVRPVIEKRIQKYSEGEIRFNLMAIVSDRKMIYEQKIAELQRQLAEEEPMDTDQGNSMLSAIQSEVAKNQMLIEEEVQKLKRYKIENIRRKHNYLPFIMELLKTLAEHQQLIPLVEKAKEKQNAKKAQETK
Summary of the method: as §1

USP10 = USP10 (UniProt Q14694)
Summary of the method: as §1

USP15 = biological target: T6, USP15 (UniProt Q9Y4E8)
T6 sequence (whole entry): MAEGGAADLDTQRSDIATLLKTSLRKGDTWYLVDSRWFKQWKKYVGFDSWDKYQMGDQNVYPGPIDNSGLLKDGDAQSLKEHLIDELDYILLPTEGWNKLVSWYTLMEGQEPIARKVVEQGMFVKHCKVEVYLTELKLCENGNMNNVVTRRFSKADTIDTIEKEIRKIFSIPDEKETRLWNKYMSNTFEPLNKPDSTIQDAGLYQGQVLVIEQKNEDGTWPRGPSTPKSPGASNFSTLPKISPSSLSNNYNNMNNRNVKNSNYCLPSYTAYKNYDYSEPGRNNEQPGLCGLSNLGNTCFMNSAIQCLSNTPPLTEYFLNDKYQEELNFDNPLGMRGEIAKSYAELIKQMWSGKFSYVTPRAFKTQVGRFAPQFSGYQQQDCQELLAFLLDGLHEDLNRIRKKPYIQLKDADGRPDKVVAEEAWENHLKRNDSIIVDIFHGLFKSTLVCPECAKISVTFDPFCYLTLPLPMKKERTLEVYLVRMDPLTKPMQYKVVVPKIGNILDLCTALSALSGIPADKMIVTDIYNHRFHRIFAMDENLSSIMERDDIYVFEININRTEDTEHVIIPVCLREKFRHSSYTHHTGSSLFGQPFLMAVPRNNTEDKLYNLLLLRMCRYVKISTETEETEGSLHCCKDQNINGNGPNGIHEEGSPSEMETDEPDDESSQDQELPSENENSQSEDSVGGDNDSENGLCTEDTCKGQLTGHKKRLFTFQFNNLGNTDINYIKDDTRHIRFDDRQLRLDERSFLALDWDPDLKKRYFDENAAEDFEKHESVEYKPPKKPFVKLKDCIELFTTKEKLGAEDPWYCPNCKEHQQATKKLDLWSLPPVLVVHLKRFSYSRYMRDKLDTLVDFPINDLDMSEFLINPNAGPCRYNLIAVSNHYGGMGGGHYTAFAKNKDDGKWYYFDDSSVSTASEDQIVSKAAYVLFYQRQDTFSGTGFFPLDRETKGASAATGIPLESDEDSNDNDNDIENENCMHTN
Summary of the method: as §1

USP16 = USP16 (UniProt Q9Y5T5)
Summary of the method: as §1

Measured: log2 ratio of Biotin-Ahx-Ub-VS probe labelling

Sequence of USP16 (Q9Y5T5 whole entry, looked up): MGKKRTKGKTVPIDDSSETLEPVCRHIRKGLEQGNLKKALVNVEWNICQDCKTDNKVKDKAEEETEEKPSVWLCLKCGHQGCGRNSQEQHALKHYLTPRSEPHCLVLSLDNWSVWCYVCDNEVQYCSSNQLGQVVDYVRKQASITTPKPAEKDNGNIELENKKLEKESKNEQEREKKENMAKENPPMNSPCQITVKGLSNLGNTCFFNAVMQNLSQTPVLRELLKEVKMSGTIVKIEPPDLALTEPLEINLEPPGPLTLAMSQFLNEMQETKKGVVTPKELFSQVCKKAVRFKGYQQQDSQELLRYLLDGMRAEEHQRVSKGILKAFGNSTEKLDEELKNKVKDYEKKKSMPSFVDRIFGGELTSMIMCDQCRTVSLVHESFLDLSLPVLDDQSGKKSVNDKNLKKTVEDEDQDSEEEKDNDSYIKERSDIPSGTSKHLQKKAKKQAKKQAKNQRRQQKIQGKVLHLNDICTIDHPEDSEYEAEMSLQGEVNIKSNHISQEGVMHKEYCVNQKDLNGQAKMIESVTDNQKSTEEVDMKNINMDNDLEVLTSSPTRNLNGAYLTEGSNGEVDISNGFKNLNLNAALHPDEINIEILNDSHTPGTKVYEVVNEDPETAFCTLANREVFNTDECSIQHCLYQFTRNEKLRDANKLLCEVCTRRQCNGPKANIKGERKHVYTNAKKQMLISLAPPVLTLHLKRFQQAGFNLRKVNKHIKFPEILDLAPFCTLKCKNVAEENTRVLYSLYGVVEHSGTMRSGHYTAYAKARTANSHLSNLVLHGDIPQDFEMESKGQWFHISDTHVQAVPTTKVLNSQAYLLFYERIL
Sequence of USP10 (Q14694 whole entry): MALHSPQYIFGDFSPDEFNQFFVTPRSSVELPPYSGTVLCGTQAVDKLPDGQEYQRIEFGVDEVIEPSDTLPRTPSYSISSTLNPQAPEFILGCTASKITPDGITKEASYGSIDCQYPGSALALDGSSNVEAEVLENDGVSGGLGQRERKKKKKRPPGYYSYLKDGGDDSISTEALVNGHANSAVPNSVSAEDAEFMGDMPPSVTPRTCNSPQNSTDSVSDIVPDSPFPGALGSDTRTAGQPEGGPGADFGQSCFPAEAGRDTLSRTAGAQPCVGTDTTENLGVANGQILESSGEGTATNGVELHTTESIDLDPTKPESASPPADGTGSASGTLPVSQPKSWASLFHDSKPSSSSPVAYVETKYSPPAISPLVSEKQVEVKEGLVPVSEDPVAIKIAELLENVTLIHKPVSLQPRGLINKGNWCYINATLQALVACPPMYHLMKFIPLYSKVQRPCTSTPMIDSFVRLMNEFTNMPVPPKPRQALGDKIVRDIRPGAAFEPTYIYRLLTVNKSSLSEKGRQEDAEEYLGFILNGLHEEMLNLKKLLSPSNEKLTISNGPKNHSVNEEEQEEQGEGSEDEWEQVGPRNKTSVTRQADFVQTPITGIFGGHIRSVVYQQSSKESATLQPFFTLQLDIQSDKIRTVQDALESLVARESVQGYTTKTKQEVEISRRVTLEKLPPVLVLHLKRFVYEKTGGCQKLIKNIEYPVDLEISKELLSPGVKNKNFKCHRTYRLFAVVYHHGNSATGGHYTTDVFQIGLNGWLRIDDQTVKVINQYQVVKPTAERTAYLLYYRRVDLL
Sequence of UCHL1 (P09936 whole entry, looked up): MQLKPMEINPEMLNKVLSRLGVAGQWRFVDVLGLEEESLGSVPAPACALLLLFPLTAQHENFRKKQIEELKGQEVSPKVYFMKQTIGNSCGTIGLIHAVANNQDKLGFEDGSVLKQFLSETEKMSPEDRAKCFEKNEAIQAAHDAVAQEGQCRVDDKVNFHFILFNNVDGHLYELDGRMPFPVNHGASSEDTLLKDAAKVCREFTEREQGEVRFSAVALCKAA

O=C(CCl)N1CCC2(CCC(O)CC2)CC1
inactive: OTUD6B -0.306 | OTUD7B -0.236 | PRPF8 -0.102 | PSMD7 -0.109 | UCHL3 0.404 | UCHL5 -0.157 | USP10 -0.17 | USP15 -0.243 | USP16 0.0341
active: UCHL1 -1.76

Source: the supplement of paper PMC11732987, “Enantioselective OTUD7B fragment discovery through chemoproteomics screening and high-throughput optimisation” (Communications Chemistry, 2025)
